Abeta yeast res: compounds reversing amyloid beta toxicity in yeast. yeast expressing A-beta42, growth rescue, OD600, 48 h; response scale: 0% DMSO, 100% iron-clioquinol control. Potency, µM (titrated, usually from 46.1 µM), usual class: activators. 410,000 compounds, 0.063% hits. AID 1347071; further: nearly all actives have a fitted effect of over 55% in size
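Growth rescue measured by 600 nm absorbance after 48 h yeast culture at 30 C with compound. Values normalized between DMSO and an equimolar ferric chloride plus clioquinol control.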
Mito fusion yeast: mitochondrial division inhibition or fusion activation; 320,000 compounds, 0.23% hits; S. cerevisiae fusion-defective mutant growth rescue, CellTiterGlo 48 h; AID 485298; Potency, µM (highest dose often 46.1 µM), for the others: at the highest dose growth rescue (activation), usual class: activators; further: % of control where 0% means no effect; nearly all actives have a fitted effect of over 45% in size
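Read-out: ATP-based luminescence (CellTiterGlo, 10 min ambient) reporting growth of fusion-defective ts yeast after 48 hours at 37C on glycerol/ethanol YPEG medium in the presence of compound.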
TDP-43 yeast inh: rescues yeast growth from TDP-43 toxicity. TDP-43 expressing yeast growth rescue, BacTiter-Glo, 24 h. Potency, µM (series often up to 46.1 µM), without a hit: top-dose growth rescue (activation), actives largely listed as activators. 410,000 compounds, 1.8% hits. AID 652104; further: % of control where 0% means no effect; nearly all actives have a fitted effect of over 50% in size
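In this qHTS, compounds that restore growth of yeast expressing TDP-43 appear as activators. Cells (OD600=0.02, galactose medium, raffinose-pregrown) are incubated with compound 24 hr at 30 deg C and growth is quantified by BacTiter-Glo.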
FUS yeast rescue: FUS proteinopathy suppression in yeast. Potency, µM (series often up to 76.6 µM), actives largely listed as activators. 390,000 compounds, 0.24% hits. AID 1347120. S. cerevisiae FUS-expressing, growth rescue, OD600, 24 h;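 further: plate controls were DMSO vehicle for no effect and reference control for full effect; nearly all actives have a fitted effect of over 55% in size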
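Restored growth of FUS-toxic S. cerevisiae, read as 600 nm absorbance after 24 h at 30C in galactose medium (starting OD 0.005). Controls CP55940 and DMSO.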
aSyn yeast inh: rescues yeast growth from alpha-synuclein toxicity | Yeast expressing alpha-synuclein, growth rescue, BacTiter-Glo, 24 h | Potency, µM (highest dose often 46.1 µM), for inactives: top-dose growth rescue (activation), actives largely listed as activators | AID 652106 | 370,000 compounds, 0.14% hits; further: % of control where 0% means no effect; nearly all actives have a fitted effect of over 65% in size
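Rescue of yeast growth: cells expressing toxic alpha-synuclein, induced in galactose at OD600 0.02, incubated with compound 24 h at 30 C. ATP luminescence quantified growth; inhibitors of toxicity appear as activators.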
Starred values were filed as active, the others as inactive; [ ] = another dose, or the depositor's remark. Sampled rows, rich in hits. Any-hit rate of the full collection: about 2.2%. The call rests on the fitted dose curve; in most records, active means well fitted curve in the direction sought with a large enough effect; inconclusive means small, poorly fitted or top-dose-only effect, or another doubt; inactive means no such curve, though single readings can be large; an effect the other way counts as inactive or inconclusive. Potency means the concentration at half of the fitted maximal effect.

What do the screens show for `COc1ccc(-n2nc([N+](=O)[O-])c(=NCCc3cccc(C)c3)n2O)cc1`?
Abeta yeast res: inactive; Mito fusion yeast: 3%; TDP-43 yeast inh: 13µM*; FUS yeast rescue: inactive; aSyn yeast inh: 5%

How did CC(C)CCNC(=O)C1CCN(c2cncnc2)CC1 do in these assays?
FUS yeast rescue: inactive

How did Cc1c(C(=O)NCCSCc2ccc(Cl)cc2Cl)cccc1[N+](=O)[O-] do in these assays?
Abeta yeast res: inactive; Mito fusion yeast: 14%; TDP-43 yeast inh: 14µM*; FUS yeast rescue: inactive; aSyn yeast inh: 25%

How did O=C(NCCc1csc(-c2ccc(C(F)(F)F)cc2)n1)c1ccc(F)c(F)c1 do in these assays?
Abeta yeast res: inactive; TDP-43 yeast inh: 25µM*; FUS yeast rescue: inconclusive; aSyn yeast inh: -4%

Results for COc1ccc(OC)c(S(=O)(=O)n2c(CN3CCOCC3)nc3ccccc32)c1 ?
FUS yeast rescue: inactive

Results for Cc1ccc(C2CN(C)C3(C(=O)Nc4ccccc43)C23COc2ccccc2C3=O)cc1 (stereo not drawn) ?
Abeta yeast res: inactive; Mito fusion yeast: -4%; TDP-43 yeast inh: 3.5µM*; aSyn yeast inh: 3%

What do the screens show for `CCOC(=O)c1ccc2c(c1)N(Cc1cc(C)ccc1C)C(=O)c1ccccc1S2(=O)=O`?
Abeta yeast res: inactive; TDP-43 yeast inh: 1%; FUS yeast rescue: inactive

What do the screens show for `COc1ccccc1-c1cc(NC=O)c2ncc(-c3cccc(C(=O)N(C)C)c3)n2c1`?
Abeta yeast res: inactive; TDP-43 yeast inh: 17%; FUS yeast rescue: inactive; aSyn yeast inh: 1%

How did Cc1ccc(C)c(OCCn2nnc3ccccc32)c1 do in these assays?
Abeta yeast res: inactive; Mito fusion yeast: -2%; TDP-43 yeast inh: inconclusive; FUS yeast rescue: inactive; aSyn yeast inh: 16%

Results for COc1ccccc1N1CCN(S(=O)(=O)c2cc(-c3cc(C)no3)ccc2C(C)C)CC1 ?
Abeta yeast res: inactive; Mito fusion yeast: -36%; TDP-43 yeast inh: -3%; FUS yeast rescue: inactive; aSyn yeast inh: inconclusive

How did O=C(NCCc1csc2nc(-c3ccc(F)cc3)nn12)c1ccco1 do in these assays?
Abeta yeast res: inactive; TDP-43 yeast inh: 0%[9.22 µM]; FUS yeast rescue: inactive

What do the screens show for `Nc1ccc(/C=C/c2nc3ccccc3s2)cc1`?
aSyn yeast inh: 13µM*

Results for O=c1c(Cl)cc(Cl)nn1-c1ccccc1 ?
Abeta yeast res: inactive; Mito fusion yeast: -1%; TDP-43 yeast inh: 25µM*; aSyn yeast inh: -1%

What do the screens show for `Cc1nn(C)c2c1c(-c1ccccc1)cc(=O)n2C(C)C(=O)NCCc1ccc(Cl)cc1` (stereo not drawn)?
Abeta yeast res: inactive; TDP-43 yeast inh: 22µM*; FUS yeast rescue: inconclusive

What do the screens show for `O=C(CSc1nc(=O)n2ccccc2n1)N1CCC(Cc2ccccc2)CC1`?
Abeta yeast res: inactive; Mito fusion yeast: 1%; TDP-43 yeast inh: 20µM*; FUS yeast rescue: inactive; aSyn yeast inh: 4%

What do the screens show for `O=C(Nc1ccccn1)C1CCN(C(=O)Nc2ccccc2)CC1`?
Abeta yeast res: inactive; Mito fusion yeast: 1%; TDP-43 yeast inh: 0%; FUS yeast rescue: inactive; aSyn yeast inh: 0%

Results for Cc1nc(-c2ccc(Br)cc2)ccc1C(=O)O ?
Abeta yeast res: inactive; Mito fusion yeast: 9%; TDP-43 yeast inh: 16µM*; aSyn yeast inh: -9%

How did O=C(O)CC1c2ccccc2CCN1S(=O)(=O)c1ccc(F)cc1 (stereo not drawn) do in these assays?
Abeta yeast res: inactive; Mito fusion yeast: 0%; TDP-43 yeast inh: -15%; FUS yeast rescue: inactive; aSyn yeast inh: 6%

What do the screens show for `O=C(O)c1ccc2c(c1Nc1ccccc1)C(=O)c1ccccc1C2=O`?
Abeta yeast res: inactive; Mito fusion yeast: 25%; TDP-43 yeast inh: -35%; FUS yeast rescue: inactive; aSyn yeast inh: 13µM*

How did O=C(NC1CCCCN(Cc2cccc(Cl)c2)C1=O)c1cccc([N+](=O)[O-])c1 (stereo not drawn) do in these assays?
FUS yeast rescue: inactive

How did CS(=O)(=O)N1CCN(/[N+]([O-])=N/Oc2ccc([N+](=O)[O-])cc2[N+](=O)[O-])CC1 do in these assays?
aSyn yeast inh: -46%

Results for CCc1cc(=O)oc2c3c(cc(OCC(=O)NCc4ccncc4)c12)OC(C)(C)CC3 ?
Abeta yeast res: inactive; Mito fusion yeast: -2%; TDP-43 yeast inh: 11%; FUS yeast rescue: inactive; aSyn yeast inh: -2%

What do the screens show for `O=c1[nH]c(=O)n([C@H]2C[C@@H](O)[C@@H](CO)O2)cc1C=CBr`?
Mito fusion yeast: -6%; aSyn yeast inh: -6%

How did CCN1CCCCC(NC(C)=O)C1=O (stereo not drawn) do in these assays?
FUS yeast rescue: inactive

How did COc1ccccc1NC(=O)Cn1nnc(-c2ccccc2NC(=O)c2cc3ccccc3oc2=O)n1 do in these assays?
Abeta yeast res: inactive; Mito fusion yeast: 0%; TDP-43 yeast inh: -9%; FUS yeast rescue: 25µM*; aSyn yeast inh: -4%

How did O=C(Nc1nc(-c2cccs2)c(-c2ccccc2)s1)c1ccco1 do in these assays?
Abeta yeast res: inactive; Mito fusion yeast: 25%; TDP-43 yeast inh: 13µM*; FUS yeast rescue: inactive; aSyn yeast inh: -24%

How did O=C1CC(c2cccc(O)c2)Oc2ccccc21 (stereo not drawn) do in these assays?
Abeta yeast res: inactive; Mito fusion yeast: 7%; TDP-43 yeast inh: inconclusive; aSyn yeast inh: 12%

What do the screens show for `O=S(=O)(Nc1ccc2oc3c(c2c1)CCCC3)c1cc(Cl)ccc1Cl`?
Abeta yeast res: inconclusive; TDP-43 yeast inh: 35µM*; FUS yeast rescue: inactive

How did COc1ccc(CNS(=O)(=O)c2cc3c(cc2Br)CC(C)N3C(C)=O)cc1 (stereo not drawn) do in these assays?
FUS yeast rescue: inactive

What do the screens show for `CC1CC(C)(C)N2C(=O)C3(Nc4ccccc4S3)c3cccc1c32` (stereo not drawn)?
Abeta yeast res: inactive; Mito fusion yeast: 27%; TDP-43 yeast inh: -35%; FUS yeast rescue: inactive; aSyn yeast inh: inconclusive

How did O=C(N/N=C/c1cn(-c2cccs2)nc1-c1ccccc1)c1ccc(O)cc1 do in these assays?
Abeta yeast res: inactive; Mito fusion yeast: 4%; TDP-43 yeast inh: -10%; aSyn yeast inh: -2%
